The results in this text go back to ChEMBL document CHEMBL4888484, “Replenishing the malaria drug discovery pipeline: Screening and hit evaluation of the MMV Hit Generation Library 1 (HGL1) against asexual blood stage Plasmodium falciparum ,using a nano luciferase reporter read-out” (2022).

In all, about 150,000 compounds went through this assay and about 540 (0.36%) showed an effect of 50% or more. The sample as a whole holds a higher share of strong results than the screen did.

What is called % Inhibition is the drop in the measured response relative to a control, in per cent.

The test system of the test is Plasmodium falciparum. Briefly: Primary screen in NF54 nanoGlo assay, in single point, at 2uM, 72h; a lower Z score goes with more inhibition. The class given is functional, Erythrocyte. To be noted: timepoint 72 hour.
As for `O=C(c1cc(F)cc(F)c1)N1CCC2(CC1)N(c1ccccc1)C(=O)CS2(=O)=O`, the “% Inhibition” value is reported as -15% and the Z score was 2.33.

On to `CN1CCN2c3cccc(Cl)c3CC3(C(=O)NC(=O)N(c4ccc(F)cc4)C3=O)C2C1` (centres undefined), for which the “% Inhibition” value is listed as 4% and the Z score is recorded as -0.49.

On to `CN(C)C1(CNc2ccc(C#N)c(Cl)c2)CCOCC1`, for which the “% Inhibition” value turned out to be -5% and the Z score was 0.53.

With `CCOc1ccccc1NC(=O)CN1CC=C(c2cnn(C)c2)CC1`, the “% Inhibition” value came to -1% and the Z score is listed as 0.1.

As for `O=C(c1ccccc1)c1cc(Cl)ccc1NC(=O)[C@H]1CC(=O)N(c2ccc(F)cc2)C1`, the “% Inhibition” value is 56% and the Z score was -9.01.

In the case of `Cc1cnc(N2C[C@H]3CN(C)C[C@H]3C2)c(Br)c1`, the “% Inhibition” value was -1% and the Z score was 0.19.

With `Cc1nc[nH]c1CN1C[C@H]2CC[C@@H](C1)N(C(=O)Cc1ccncc1)C2`, the “% Inhibition” value is listed as -5% and the Z score came to 0.88.

On to `c1cc(N2CC[C@@]3(CCCNC3)C2)c2sccc2n1`, for which the “% Inhibition” value was found to be 98% and the Z score is given as -16.03.

For `CN(C)c1ccc(CN2CCN(CCO)[C@@H]3CS(=O)(=O)C[C@@H]32)cn1`, the “% Inhibition” value was -3% and the Z score was 0.58.

Turning to `C[C@@H](Cc1ccc(F)cc1)NCC(C)(C)C(N)=O`, the “% Inhibition” value is -4% and the Z score is 0.56.

For the compound `Cc1oncc1C(=O)N1C[C@H](c2cc(F)cc(F)c2)[C@@H]2[C@H]1C1CCN2CC1`, the “% Inhibition” value amounted to -4% and the Z score is reported as 0.74.

With `COc1ccc(NC(=O)CN2CC=C(c3cnn(C)c3)CC2)cc1Cl`, the “% Inhibition” value is -9% and the Z score worked out at 1.67.

Turning to `O=S(=O)(NC12CCCC1CNC2)c1onc(C2CC2)c1Cl` (centres undefined), the “% Inhibition” value is given as 94% and the Z score is -8.97.

Regarding `CCc1cccc(N(C(=O)c2ccc(NC(C)=O)cc2)C2(C(=O)NCc3ccccc3)CCN(C(C)=O)CC2)c1`, the “% Inhibition” value is listed as 0% and the Z score is recorded as 0.

Regarding `CC(NC[C@H](C)O)C(C)(C)c1ccc(F)cc1` (some centres undefined), the “% Inhibition” value is recorded as -3% and the Z score was 0.44.

Regarding `Cc1cc(C(=O)NC2CC(C)n3ccnc32)nn1C(C)C` (centres undefined), the “% Inhibition” value is on record as 62% and the Z score turned out to be -7.62.

As to `COCCn1ccc(C(=O)NC(C)(C)c2ccc(F)cc2Cl)n1`, the “% Inhibition” value stood at 4% and the Z score is -0.52.

Take `Cc1nc(CN2C[C@@H](CO)[C@H](c3ccc(Cl)cc3)C2)co1`: the “% Inhibition” value is listed as 4% and the Z score amounted to -0.83.

`Cc1ncsc1CN1C[C@@H]2CC[C@H]1CN(Cc1c(C)noc1C)C2`: the “% Inhibition” value stood at -5% and the Z score is 0.89.

For `c1ccc2c(c1)C[C@H](Cc1ccc3c(c1)CNCC3)CO2`, the “% Inhibition” value is reported as 3% and the Z score is -0.36.

With `CN1CC[C@]2(CCN(c3ccnc4ccsc34)C2)C1`, the “% Inhibition” value came to 98% and the Z score was -10.65.

`O=C(Cc1ccc(O)c(F)c1)N1C[C@H]2c3ccccc3OC[C@@]2(C(=O)O)C1`: the “% Inhibition” value came to -2% and the Z score is 0.24.

With `Cc1ccc(CN2CCN(C(=O)Cc3cccnc3)[C@H]3CS(=O)(=O)C[C@H]32)o1`, the “% Inhibition” value amounted to 5% and the Z score is listed as -0.92.

With `CN(Cc1ccccc1)C[C@H]1C[N@@]2CC[C@H]1C[C@@H]2CNC(=O)c1ccccc1`, the “% Inhibition” value is 11% and the Z score was -1.99.

For `Cc1cc(C)n2ncc(CN3C[C@@H]4CC[C@H](C3)C(=O)N4)c2n1`, the “% Inhibition” value is -11% and the Z score was 1.38.

In the case of `C#CCN(C)C[C@H]1C[N@@]2CC[C@H]1C[C@@H]2CNC(=O)c1ccccc1`, the “% Inhibition” value is 33% and the Z score worked out at -3.75.

Take `C[C@]1(c2ccccc2Cl)NC(=O)N(CC(=O)Nc2ccc(Cl)cc2C(=O)c2ccccc2)C1=O`: the “% Inhibition” value amounted to -1% and the Z score is 0.1.

For `c1cc2c(c(-c3cnccn3)c1)CCNC2`, the “% Inhibition” value is on record as -4% and the Z score was found to be 0.84.

`CCOc1ccc(NC(=O)CN2CC=C(c3cnn(C)c3)CC2)cc1`: the “% Inhibition” value is -9% and the Z score is recorded as 0.93.

Consider `CN1CC[C@@]2(CCCN(c3ccncc3F)C2)C1`, for which the “% Inhibition” value was -8% and the Z score was 0.76.

As for `COc1ccc2c(c1)OC[C@@]1(C(=O)O)CN(CCC(F)(F)F)C[C@@H]21`, the “% Inhibition” value is 3% and the Z score stood at -0.33.

For the compound `c1ccc2c(CN3CCCCCC3)c[nH]c2c1`, the “% Inhibition” value was determined as 5% and the Z score is reported as -0.53.

For `CN(C)c1ccnc(N2C[C@@H](c3ccc4c(c3)OCO4)[C@@H]3[C@H]2C2CCN3CC2)n1`, the “% Inhibition” value is -7% and the Z score amounted to 0.91.

As to `COCCn1cc(C(=O)N[C@H]2C[C@@](CO)(c3ccccc3)C2)nn1`, the “% Inhibition” value is recorded as 1% and the Z score is -0.11.

Take `CC(C)(C)OC(=O)N1[C@@H]2CC[C@H]1[C@@H]1C[C@]1(C(=O)O)C2`: the “% Inhibition” value is given as -10% and the Z score worked out at 1.06.

Consider `CC(C)CCC(=O)N1CCC2CCN(C)CC21` (centres undefined), for which the “% Inhibition” value is listed as -3% and the Z score is 0.4.

As to `CCc1cc(CN[C@@H](C)Cc2ccc(F)cc2)on1`, the “% Inhibition” value was -5% and the Z score is on record as 0.53.

`O=c1ccc(-c2cncnc2)c2n1C[C@H]1C[C@@H]2CN(S(=O)(=O)c2ccccc2)C1`: the “% Inhibition” value stood at -11% and the Z score was 1.78.

Turning to `C[C@@H](Cc1ccccc1F)NCC1(CO)CCCC1`, the “% Inhibition” value is listed as -3% and the Z score is recorded as 0.57.

As to `CCCS(=O)(=O)NC[C@H]1C[C@@H]2CCN1C[C@@H]2c1cc(C(CC)CC)nc(-c2ccncc2)n1`, the “% Inhibition” value is 35% and the Z score was -3.34.

With `CN1CCC[C@@]2(CCN(c3ccncc3C3CC3)C2)C1`, the “% Inhibition” value is listed as 0% and the Z score turned out to be 0.05.

Consider `Cc1sc2ncnc(N3CCN4CCC[C@H]4C3)c2c1C`, for which the “% Inhibition” value turned out to be -5% and the Z score is recorded as 0.64.

As to `CCC(=O)Nc1ccc(C)c(NC(=O)C2(c3ccccc3)CCN(C)CC2)c1`, the “% Inhibition” value was -9% and the Z score came out at 1.09.

On to `CC(=O)N(C1CCN(Cc2ccccc2)CC1)C1(C(=O)Nc2ccc3[nH]ccc3c2)CCN(C)CC1`, for which the “% Inhibition” value is on record as 92% and the Z score was -11.04.

In the case of `CC1CCCC2CCCN(Cc3nc4c(cnn4C)c(=O)[nH]3)C12` (centres undefined), the “% Inhibition” value is -8% and the Z score was 0.94.

As to `CCC(CC)c1cc([C@H]2CN3CC[C@H]2C[C@@H]3CO)nc(-c2ccncc2)n1`, the “% Inhibition” value is 25% and the Z score was -2.22.

For `CCCCOc1ncccc1CNC(=O)C1CN2CCCC2CO1` (centres undefined), the “% Inhibition” value is given as -1% and the Z score is listed as 0.09.

Turning to `C=CCN(C)C[C@H]1CN2CC[C@H]1C[C@@H]2CNC(=O)Nc1ccc(OC(F)(F)F)cc1`, the “% Inhibition” value came out at 57% and the Z score is listed as -4.08.

As to `Cc1cc(Cl)cc2c(N3CC[C@@]4(O)CCNC[C@H]4C3)ccnc12`, the “% Inhibition” value was 3% and the Z score was -0.52.

For the compound `COc1cccc(CNC(=O)N2CC[C@@H]3CCN(C)C[C@@H]32)n1`, the “% Inhibition” value worked out at 88% and the Z score was 0.42.

As to `Cc1cc(C(=O)NC2CC2)nn1[C@@H](C)C1CC1`, the “% Inhibition” value is listed as -5% and the Z score was 0.91.

`CCOc1ccccc1NC(=O)c1ccc2oc(=O)n(Cc3ccc(F)cc3)c2c1`: the “% Inhibition” value came out at 2% and the Z score is reported as -0.31.
